HT1080NT lethal: kills 2HG-producing HT-1080-NT fibrosarcoma cells; Potency, µM (titrated, usually from 46.1 µM), inactives show at the top dose activity, negative = less viability, usual class: cytotoxic; HT-1080-NT fibrosarcoma viability, CellTiter-Glo ATP luminescence, 48 h; hit rate 1.6% among 360,000;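 note: NT is the 2HG producing partner of a matched IDH1 knockdown line; potency is the fitted concentration of half-maximal effect; 0% = DMSO-treated cells and -100% = media-only wells without cells; nearly all actives have a fitted effect of over 55% in size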
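Viability by CellTiter-Glo luminescence after 48 h compound exposure at 37C of HT-1080-NT cells (750/well, RPMI, 5% FBS). % activity scaled between DMSO wells and medium-only wells, then curve-fitted and categorized by curve class.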
HT1080 IDH1KD tx: kills HT-1080 cells with IDH1 knockdown | HT-1080 IDH1 knockdown viability, ATP luminescence, 48 h | Potency, µM (titrated, usually from 46.1 µM), for inactives: at the top dose activity, negative = toxicity, most hits filed as cytotoxic | hit rate 2% among 360,000 | AID 686971;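 note: potency is the fitted concentration of half-maximal effect; 0% = DMSO wells and -100% = cell-free medium wells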
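Cytotoxicity counter-line: IDH1KD HT-1080, 48 h, CellTiter-Glo. Curves classed by r2, magnitude and activity.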
IL1B secr inh: inhibitors of inflammasome signaling (IL-1 beta secretion) | THP-1 LPS/ATP IL-1B secretion, AlphaLISA, 16 h; stronger effect = lower value | activity change, % at 57.5 µM | hit rate 4.7% among 360,000 | AID 743279; in the data active = activity change below about -50%; inconclusive = mostly about -30% to -49%
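Secreted IL-1B measured by AlphaLISA bead assay after 16 h compound exposure of THP-1 cells; compounds (final up to 57.5 uM) added 1 h before LPS (250 ng/mL) and ATP (1.25 mM) stimulation; lower signal means less secretion.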
ELG1 DNA repair: inhibitors of ELG1-dependent DNA repair in HEK293T cells | HEK293T ELG1-luciferase reporter, luminescence, 16 h; DNA damage induced by 5-fluorouridine | Potency, µM (doses to about 46.1 µM), without a hit: at the top dose activity change, negative = inhibition, actives largely listed as inhibitors | hit rate 2.3% among 330,000 | AID 504467; note: potency is the fitted concentration of half-maximal effect; nearly all actives have a fitted effect of over 55% in size
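DMSO vehicle served as the neutral condition. Each well held 2,000 cells given 5-fluorouridine plus compound; after 16 hr at 37 °C/5% CO2, ONE-Glo was added and luciferase measured 30 min later.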
TDP1 cell CPT: DT40-hTDP1 cell growth loss with CPT; chicken DT40 Tdp1-/-;hTDP1 cells + 20 nM CPT, ATP luminescence, 48 h; Potency, µM (top dose mostly 46.2 µM), for the others: at the highest dose activity change, negative = growth inhibition, usual class: inhibitors; hit rate 12% among 420,000; AID 686979; note: potency is the fitted concentration of half-maximal effect; nearly all actives have a fitted effect of over 55% in size
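Cell growth measured by CellTiter-Glo luminescence after a minimum 48 h, 37 C compound exposure with 20 nM CPT in Tdp1-knockout DT40 cells stably expressing hTDP1, seeded 400/well; qHTS titration format.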
DT40 TDP1 no CPT: qHTS for Inhibitors of human tyrosyl-DNA phosphodiesterase 1 (TDP1): qHTS in cells in absence of CPT; DT40 Tdp1-/- hTDP1 cells, no CPT, ATP luminescence, 48 h; Potency, µM (series often up to 46.2 µM), for the others: top-dose activity change, negative = growth inhibition, usual class: inhibitors; hit rate 15% among 420,000; AID 686978, 2013; note: potency is the fitted concentration of half-maximal effect; nearly all actives have a fitted effect of over 55% in size
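Seeded 400 DT40-hTDP1 cells/well (vehicle DMSO, no 20 nM CPT); pinned compounds; ≥48 hr at 37 °C; CellTiter-Glo luminescence as viability measure.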
An asterisk follows results filed as active; ? = inconclusive; / = not tested or not shown; [ ] = dose if it differs, or a comment. Hits are enriched below; roughly 19% of the tested compounds scored in any of these assays. Unless noted, calls come from the whole dose curve; as a rule, active = well fitted curve in the direction sought with a large enough effect; inconclusive = small, poorly fitted or top-dose-only effect, or another doubt; inactive = no such curve, though single readings can be large; an effect the other way counts as inactive or inconclusive. Unless noted, % is set by controls: 0 for no effect and ±100 for the full control effect.

SMILES	HT1080NT lethal	HT1080 IDH1KD tx	IL1B secr inh	ELG1 DNA repair	TDP1 cell CPT	DT40 TDP1 no CPT
O=C(Nc1nc(-c2ccc(S(=O)(=O)N3CCCC3)cc2)cs1)c1ccco1	-6%	-22%	-15	?	23µM*	18µM*
COc1cc2cc(C(=O)N(C)Cc3ccccc3)[nH]c2cc1OC	13%	7%	26	18%	-19%	15%
CC(C)C1C(=O)N(Cc2cn(Cc3ccco3)nn2)CCS(=O)(=O)N1Cc1ccc(-c2ccc(F)nc2)cc1 (centres undefined)	-6%	-1%	1	/	-8%	-20%
CC(=NNC(=S)N1CCN(C2CCCCCC2)CC1)c1ccccn1	21µM*	?	-98*	/	0.065µM*	0.037µM*
COc1cc(C2Nc3ccc4ccccc4c3C3=C2C(=O)CC(C)(C)C3)ccc1OC(C)C(=O)O (centres undefined)	4%	1%	14	?	-22%	26%
COc1ccc(/C=N/OCC(=O)N=Nc2c(O)[nH]c3ccc(Br)cc23)cc1OC	?	-10%	40	13µM*	26µM*	23µM*
O=C1/C(=C/c2ccccc2F)SC(=S)N1CC(=O)N1CCCCC1c1cccnc1 (centres undefined)	-2%	-10%	-61*	-13%	3.7µM*	3.7µM*
O=C(COc1ccc(Cl)cc1)Nc1ccc(C(=O)OCc2cc(=O)n3ccsc3n2)cc1	/	/	/	/	15µM*	?
Cc1c(Cl)cccc1NC(=O)CSc1nncn1-c1ccccn1	1%	9%	-4	10%	4%	-13%
CCn1cc(C(=O)O)c(=O)c2cc(OC)ccc21	7%	5%	-5	5%	?	-10%
COc1cccc(OC2(C)CCN(Cc3cccn3-c3nccs3)C2)c1 (centres undefined)	-29%	-18%	9	/	23µM*	21µM*
CCOC(=O)c1ccc(NC(=O)c2oc3c(c2C)-c2nn(Cc4ccccc4Cl)cc2CC3)cc1	/	/	/	/	21µM*	21µM*
COc1cccc(CNC(=O)c2cccc(S(=O)(=O)N3CCN(Cc4ccccc4)CC3)c2)c1	1%	-3%	-8	/	-9%	-18%
Cc1c(Cl)cccc1NC(=O)C1CC2CCC1C2 (centres undefined)	-1%	-2%	11	/	-19%	?
Cc1c(Cl)cccc1NC(=O)Nc1ccc2snnc2c1	/	/	/	/	15µM*	18µM*
CC[C@@]1(C(=O)OC)N[C@H](CN(C)C(=O)Nc2ccc(C)cc2)[C@@H]2C(=O)N(Cc3ccccc3)C(=O)[C@@H]21	-4%	-5%	-7	?	29µM*	?
Cc1cc(NC(=O)CSCC(=O)N(C)Cc2c(F)cccc2Cl)no1	-8%	1%	10	12%	1%	-4%
Cc1ccc(C(C#N)c2ccc3c(C(F)(F)F)cc(C(F)(F)F)nc3n2)cc1 (centres undefined)	12%	4%	?	?	26µM*	18µM*
O=C(Nc1cc(Cl)cc(Cl)c1)C(NCCO)c1ccccc1 (centres undefined)	19%	-5%	4	0%	-2%	?
CCn1nc(C)c(CN2CCCC(CO)(Cc3cccc(Cl)c3)C2)c1C (centres undefined)	-2%	0%	-2	?	?	16µM*
CCN(c1cccc2ccccc12)S(=O)(=O)c1ccc(Cl)nc1	-9%	-8%	-75*	?	?	?
CCOc1cc2c(cc1O)C(=NOC)CC1C2CCC2(C)C(O)CCC12 (centres undefined)	1.6µM*	1.5µM*	-19	/	0.92µM*	0.82µM*
Cc1nn(CSc2c(F)c(F)c(F)c(F)c2F)c(C)c1[N+](=O)[O-]	-3%	0%	6	2%	-1%	-8%
O=C(Nc1cccc2c1CCCC2)c1cc(C2CCCCN2C(=O)OCCF)on1 (centres undefined)	-26%	-22%	8	/	9.2µM*	9.2µM*
CCOC(=O)[C@]12CCCC=C1N(CCc1ccc(OC)c(OC)c1)C(=O)[C@H](CC(=O)NCCCN1CCCC1=O)C2	-7%	10%	-14	/	8%	1%
SMILES	HT1080NT lethal	HT1080 IDH1KD tx	IL1B secr inh	ELG1 DNA repair	TDP1 cell CPT	DT40 TDP1 no CPT
NC(=O)CSc1ncc2c(n1)-c1ccccc1N(Cc1ccc(F)cc1)S2(=O)=O	/	/	/	/	-24%	-14%
O=C(CSc1nnc(-c2ccc(Br)cc2)n1C1CCCCC1)N1CCCC1	-11%	1%	31	-10%	?	23µM*
Cc1nc2ccc(-c3nc4ccccc4o3)cc2[nH]1	-13%	0%	197	?	-15%	?
C[C@@]12CCC=C[C@H]1[C@H](c1ccc3ccccc3c1)N(Cc1ccccc1)C2=O	?	?	6	5%	?	?
CC(C)c1ccc(NC(=O)CSC2=Nc3ccccc3C3=NC(CC(=O)NCc4ccc(F)cc4)C(=O)N23)cc1 (centres undefined)	/	/	/	/	1%	-11%
COc1ccc(-c2csc(NC(C)c3nc4cc(C(F)(F)F)ccc4n3CCOCCO)n2)cc1 (centres undefined)	-24%	?	?	/	16µM*	18µM*
Cc1cc(C)cc(NC(=O)CCC(=O)Nc2nnc(C(C)C)s2)c1	4%	-4%	5	?	-3%	6%
COC(=O)c1ccc(C(=O)OC)c(NC(=O)COC(=O)c2ccc(OC)c(OC)c2OC)c1	3%	0%	42	5.8µM*	-20%	-14%
CCOC(=O)CSc1nc2sc3c(c2c(=O)n1Cc1ccccc1)CCC(C(C)(C)C)C3 (centres undefined)	/	/	/	/	-10%	5%
COc1ccc(S(=O)(=O)NCCc2cn3nc(C)c(C)nc3n2)cc1C	14%	5%	-13	-3%	-9%	13%
COc1ccc(C(=O)Oc2ccc(F)cc2C(=O)/C=C/c2ccc(OC)c(OC)c2)cc1	?	?	-1	?	15µM*	13µM*
Cc1noc(C)c1CCC(=O)N1CCOc2ccc(CN3CCN(c4ccccn4)CC3)cc2C1	/	/	/	/	-2%[9.04 µM]	?
O=C1C2CC3CC1CC(O)(C3)C2	/	/	/	/	-2%	7%
CC[C@H](CC[C@@H](C)C1CC[C@H]2[C@@H]3CC=C4C[C@@H](O)CC[C@]4(C)[C@H]3CC[C@]12C)C(C)C (some centres undefined)	/	/	/	/	5%	-5%
O=C(CSc1nnnn1-c1ccc(F)cc1)Nc1ccc(N2CCOCC2)c(Cl)c1	0%	0%	?	-25%	15µM*	?
CCOc1cc(CNCCSc2nnnn2C)ccc1OCc1ccc(Cl)cc1Cl	/	/	/	/	26µM*	26µM*
